From PubChem BioAssay (NCI)
This is part of a sample that, as a whole, favours compounds with a hit. Of some 83,000 tested, about 20% had one in any assay.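 Assay: single dose, 48 h. Readout: percent growth (0 = no net growth; negative = cell death). Active: <10.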 The source made the active and inactive calls.

What was measured:
Experiment in all cases: NCI-60 one-dose screen, 48 h (100 = growth as untreated, 0 = no growth, -100 = all killed)
DU-145 prostate = conditions: 10 µM unless noted
K-562 leukemia = conditions: 10 µM unless noted
MALME-3M melanoma = conditions: 10 µM unless noted
MDA-MB-231 breast = conditions: 10 µM unless noted
RXF 393 renal = conditions: 10 µM unless noted
SF-268 CNS = conditions: 10 µM unless noted
SF-295 CNS = conditions: 10 µM unless noted
SF-539 CNS = conditions: 10 µM unless noted
UACC-257 melanoma = conditions: 10 µM
M14 melanoma = conditions: 10 µM unless noted
HCT-15 colon = conditions: 10 µM unless noted
HT29 colon = conditions: 10 µM unless noted
SNB-75 CNS = conditions: 10 µM unless noted
SNB-19 CNS = conditions: 10 µM unless noted
U251 CNS = conditions: 10 µM unless noted
PC-3 prostate = conditions: 10 µM unless noted
SK-MEL-5 melanoma = conditions: 10 µM unless noted
UACC-62 melanoma = conditions: 10 µM unless noted
LOX IMVI melanoma = conditions: 10 µM unless noted
SK-MEL-28 melanoma = conditions: 10 µM unless noted

Measured: growth

CN1CCN(c2ccc(C(=O)Nc3cccc(-c4cn(-c5ccc(S(N)(=O)=O)cc5)nn4)c3)cc2C(F)(F)F)CC1
inactive: DU-145 prostate 92.5% | MALME-3M melanoma 71.4% | MDA-MB-231 breast 63.6% | SF-268 CNS 82.9% | SF-295 CNS 90.4% | SF-539 CNS 46.2% | UACC-257 melanoma 95.8% | M14 melanoma 82.2% | HCT-15 colon 41.1% | HT29 colon 16.7% | SNB-75 CNS 64.9% | SNB-19 CNS 86.6% | U251 CNS 59.6% | PC-3 prostate 69.8% | SK-MEL-5 melanoma 90.6% | UACC-62 melanoma 82.7% | LOX IMVI melanoma 23.1% | SK-MEL-28 melanoma 72.7%
active: K-562 leukemia 9.33% | RXF 393 renal 6.63%

O=C(Nc1cc(Cl)cc(Cl)c1)Nc1ccc2oc(=O)ccc2c1
active: MALME-3M melanoma 0.228% | SF-295 CNS 3.51% | HCT-15 colon 8.08% | U251 CNS 6.21% | PC-3 prostate 1.84% | UACC-62 melanoma 2.84% | SK-MEL-28 melanoma 9.09%
inactive: DU-145 prostate 17% | K-562 leukemia 15.4% | MDA-MB-231 breast 24.6% | RXF 393 renal 47.7% | SF-268 CNS 24.8% | SF-539 CNS 22.5% | UACC-257 melanoma 23.4% | M14 melanoma 32.5% | HT29 colon 16.2% | SNB-75 CNS 39.3% | SNB-19 CNS 13.3% | SK-MEL-5 melanoma 29.6% | LOX IMVI melanoma 14.8%

CN(c1ccc(Cl)cc1)S(=O)(=O)c1ccc(-c2cnc(C3CC3)o2)cc1
inactive: DU-145 prostate 15.9% | K-562 leukemia 10.4% | MALME-3M melanoma 77.8% | MDA-MB-231 breast 22.3% | RXF 393 renal 46.5% | SF-268 CNS 40.2% | SF-295 CNS 18% | SF-539 CNS 10.4% | UACC-257 melanoma 66.1% | M14 melanoma 24.9% | HCT-15 colon 15.6% | HT29 colon 15% | SNB-75 CNS 43% | SNB-19 CNS 44.4% | U251 CNS 32.3% | PC-3 prostate 22.3% | SK-MEL-5 melanoma 10.2% | UACC-62 melanoma 37.3% | LOX IMVI melanoma 12.9% | SK-MEL-28 melanoma 65.2%

COc1ccccc1/C=C/C=N/NC1=NC2C(S1)N(C)C(=O)N2c1ccccc1 (stereo not given)
active: DU-145 prostate 8.54% | RXF 393 renal 1.56% | SF-295 CNS 9.01% | SF-539 CNS -15.5% | M14 melanoma -12.1% | SK-MEL-5 melanoma -12.6% | LOX IMVI melanoma -0.484%
inactive: K-562 leukemia 14.3% | MALME-3M melanoma 45.7% | MDA-MB-231 breast 18.8% | SF-268 CNS 44.4% | UACC-257 melanoma 79.8% | HCT-15 colon 12.1% | HT29 colon 15.9% | SNB-75 CNS 18.3% | SNB-19 CNS 22.7% | U251 CNS 23.5% | PC-3 prostate 26.9% | UACC-62 melanoma 33% | SK-MEL-28 melanoma 60.3%

NC(=O)C(=Cc1ccc(Cl)cc1)C(N)=O
inactive: DU-145 prostate 39.7% | K-562 leukemia 31.8% | MALME-3M melanoma 82% | MDA-MB-231 breast 80.3% | RXF 393 renal 62.9% | SF-268 CNS 84.8% | SF-295 CNS 71.9% | SF-539 CNS 55.6% | UACC-257 melanoma 68.3% | M14 melanoma 70.3% | HCT-15 colon 36.6% | HT29 colon 77.4% | SNB-75 CNS 62.4% | SNB-19 CNS 77.9% | U251 CNS 68.7% | PC-3 prostate 70.4% | SK-MEL-5 melanoma 95.4% | UACC-62 melanoma 85.3% | LOX IMVI melanoma 57.4% | SK-MEL-28 melanoma 70%

N#Cc1c(-c2ccccc2)cc(-c2c[nH]c3ccccc23)nc1-c1c[nH]c2ccccc12
inactive: DU-145 prostate 108% | K-562 leukemia 101% | MALME-3M melanoma 99.8% | MDA-MB-231 breast 92.6% | RXF 393 renal 95% | SF-268 CNS 96.1% | SF-295 CNS 96.4% | SF-539 CNS 98.6% | UACC-257 melanoma 107% | M14 melanoma 101% | HCT-15 colon 99.3% | HT29 colon 103% | SNB-75 CNS 81.2% | SNB-19 CNS 97.6% | U251 CNS 94.3% | PC-3 prostate 92.4% | SK-MEL-5 melanoma 99.2% | UACC-62 melanoma 94.9% | LOX IMVI melanoma 100% | SK-MEL-28 melanoma 110%

CC1CCc2c(sc3nc(SCC(=O)N/N=C/c4cccc(O)c4O)n(-c4ccccc4)c(=O)c23)C1 (stereo not given)
inactive: DU-145 prostate 74.7% | K-562 leukemia 77.6% | MALME-3M melanoma 95.1% | MDA-MB-231 breast 84.6% | SF-268 CNS 105% | SF-295 CNS 86.7% | SF-539 CNS 94.7% | UACC-257 melanoma 100% | M14 melanoma 84.4% | HCT-15 colon 85.6% | HT29 colon 105% | SNB-75 CNS 99.2% | SNB-19 CNS 98.1% | U251 CNS 90.9% | PC-3 prostate 76.8% | SK-MEL-5 melanoma 94.1% | UACC-62 melanoma 84% | LOX IMVI melanoma 60.4% | SK-MEL-28 melanoma 78.4%
active: RXF 393 renal -2.02%

C(=C(\C1=NCCN1)n1cnc2ccccc21)/c1cccc2ccccc12
inactive: DU-145 prostate 98.1% | K-562 leukemia 84.9% | MALME-3M melanoma 91.7% | MDA-MB-231 breast 81% | RXF 393 renal 46.9% | SF-268 CNS 85% | SF-295 CNS 76.9% | SF-539 CNS 91.7% | UACC-257 melanoma 94.7% | M14 melanoma 70% | HCT-15 colon 88.2% | HT29 colon 95% | SNB-75 CNS 78.2% | SNB-19 CNS 88.8% | U251 CNS 94.6% | PC-3 prostate 78.6% | SK-MEL-5 melanoma 87.3% | UACC-62 melanoma 88.1% | LOX IMVI melanoma 83.8% | SK-MEL-28 melanoma 93.8%

COc1ccc(CCN2C(=O)/C(=C/c3nc(CO)cs3)SC2=S)cc1
inactive: DU-145 prostate 46.1% | K-562 leukemia 60.4% | MALME-3M melanoma 73.2% | MDA-MB-231 breast 53.2% | RXF 393 renal 51.1% | SF-268 CNS 94.8% | SF-295 CNS 101% | SF-539 CNS 11.2% | UACC-257 melanoma 91.2% | M14 melanoma 85.3% | HCT-15 colon 51.2% | HT29 colon 103% | SNB-75 CNS 73.1% | SNB-19 CNS 91.7% | U251 CNS 91.9% | PC-3 prostate 74% | SK-MEL-5 melanoma 98.1% | UACC-62 melanoma 79.7% | LOX IMVI melanoma 30.8% | SK-MEL-28 melanoma 97.2%

COc1ccc(S(=O)(=O)n2cc(C=O)c3ccccc32)c(OC)c1
inactive: DU-145 prostate 103% | K-562 leukemia 14.4% | MALME-3M melanoma 79.7% | MDA-MB-231 breast 95.5% | RXF 393 renal 95.3% | SF-268 CNS 73.6% | SF-295 CNS 99.9% | SF-539 CNS 78.6% | UACC-257 melanoma 82.5% | M14 melanoma 52.8% | HCT-15 colon 40% | HT29 colon 107% | SNB-75 CNS 75.3% | SNB-19 CNS 85% | U251 CNS 52.8% | PC-3 prostate 66.3% | SK-MEL-5 melanoma 67.3% | UACC-62 melanoma 63.1% | LOX IMVI melanoma 64.3% | SK-MEL-28 melanoma 83.8%

C#C[C@]1(O)CC[C@H]2[C@@H]3CC=C4c5sc(-c6ccccn6)nc5CC[C@]4(C)[C@H]3CC[C@@]21C
inactive: DU-145 prostate 90.2% | K-562 leukemia 31.9% | MALME-3M melanoma 81.9% | MDA-MB-231 breast 78.6% | SF-268 CNS 82.4% | SF-539 CNS 30.9% | UACC-257 melanoma 70.5% | M14 melanoma 74.8% | HCT-15 colon 68.9% | HT29 colon 68.2% | SNB-75 CNS 37.4% | SNB-19 CNS 72.4% | U251 CNS 51.1% | PC-3 prostate 51.9% | SK-MEL-5 melanoma 91% | UACC-62 melanoma 67.6% | LOX IMVI melanoma 62.9% | SK-MEL-28 melanoma 44.3%
active: RXF 393 renal -34.4% | SF-295 CNS -37.3%

CCc1ccc(NC(=O)N[C@@H](Cc2cccc(F)c2)C(=O)N[C@@H]2C(=O)N3CCC[C@H]3C(=O)N3CCCC[C@H]3C(=O)N[C@@H](CO)C(=O)N3C[C@H](C)C[C@H]3C(=O)O[C@H]2C)c(F)c1
active: RXF 393 renal -11.7% | SK-MEL-5 melanoma 0.508%
inactive: DU-145 prostate 26.9% | K-562 leukemia 20.1% | MALME-3M melanoma 41.5% | MDA-MB-231 breast 35.2% | SF-268 CNS 30.6% | SF-295 CNS 15.8% | SF-539 CNS 39.8% | UACC-257 melanoma 16% | M14 melanoma 21.4% | HCT-15 colon 15.1% | HT29 colon 36.1% | SNB-75 CNS 26.4% | SNB-19 CNS 28.1% | U251 CNS 30.9% | PC-3 prostate 17.5% | UACC-62 melanoma 27.2% | LOX IMVI melanoma 24.9% | SK-MEL-28 melanoma 44.6%

COc1cc([C@H]2OC[C@H]3[C@@H]2CO[C@@H]3c2ccc(O)c(OC)c2)ccc1O
inactive: DU-145 prostate 94.8% | K-562 leukemia 99.4% | MALME-3M melanoma 106% | MDA-MB-231 breast 65.2% | RXF 393 renal 76.2% | SF-268 CNS 91.1% | SF-295 CNS 108% | SF-539 CNS 91.1% | UACC-257 melanoma 113% | M14 melanoma 102% | HCT-15 colon 88.4% | HT29 colon 92.8% | SNB-75 CNS 87.9% | SNB-19 CNS 104% | U251 CNS 97% | PC-3 prostate 82.6% | SK-MEL-5 melanoma 57.3% | UACC-62 melanoma 91% | SK-MEL-28 melanoma 93.5%
active: LOX IMVI melanoma 9.99%

O=C(NNc1nc2cc(F)c(F)cc2n2cccc12)c1ccncn1
active: SF-539 CNS 6.94% | SNB-75 CNS -6.38% | SK-MEL-5 melanoma -19.4%
inactive: DU-145 prostate 22.2% | K-562 leukemia 16.1% | MALME-3M melanoma 34.4% | MDA-MB-231 breast 36.4% | RXF 393 renal 30.4% | SF-268 CNS 18.7% | SF-295 CNS 15.9% | UACC-257 melanoma 15.7% | M14 melanoma 12.9% | HCT-15 colon 23.6% | HT29 colon 27.3% | SNB-19 CNS 27.5% | U251 CNS 17.9% | PC-3 prostate 33.2% | UACC-62 melanoma 19% | LOX IMVI melanoma 11.7% | SK-MEL-28 melanoma 29.4%

CC(C)C(=O)Nc1ccc(-c2nc(-c3cccc(O)c3)c(-c3ccnc(Br)c3)[nH]2)cc1
active: K-562 leukemia 7.32% | RXF 393 renal -31.5% | SF-295 CNS -40.5% | SNB-75 CNS 4.68%
inactive: DU-145 prostate 69.3% | MALME-3M melanoma 40.8% | MDA-MB-231 breast 58.5% | SF-268 CNS 54.8% | SF-539 CNS 34.5% | UACC-257 melanoma 52.7% | M14 melanoma 49.4% | HCT-15 colon 65.6% | HT29 colon 41% | SNB-19 CNS 47% | U251 CNS 42.5% | PC-3 prostate 29.7% | SK-MEL-5 melanoma 42.7% | UACC-62 melanoma 31.8% | LOX IMVI melanoma 38.4% | SK-MEL-28 melanoma 50.3%
